Results reported in PubChem BioAssay (NCI).
“And” between values parts separate entries of the source, which are not always exact repeats. Equal values may be shown once. About 83,000 compounds went through this panel and 20% of them were active in at least one assay; those are over-represented in the sample as a whole.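 Step 1: grow cells in 96-well plates. Step 2: add test compound at a single concentration. Step 3: incubate 48 h. Step 4: record percent growth.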 The source made the active and inactive calls. Rule for the calls: active = growth percent below 10; inactive = the rest.

tested on: MDA-MB-468 breast; test: NCI-60 one-dose screen, 48 h (100 = growth as untreated, 0 = no growth, -100 = all killed); details: 10 µM unless noted

Structure (SMILES)	growth
CN(CCCNC(=O)Cc1ccc2ccc3cccc4ccc1c2c34)CCCNc1cc(-c2ccc3ccccc3c2)nc2ccccc12	-78.4% (active)
Cn1ccnc1C(=O)/C=C/c1ccc(C(=O)Nc2nc3ccccc3[nH]2)cc1	-3.55% (active)
Cc1c2ncccc2nc2[nH]c3ccc(OCCN(C)C)cc3c12	-34.7% (active)
CC[C@H]1[C@@H]2C=C[C@@H]3[C@H]4C/C=C\C(=O)NCCC[C@@H]5NC(=O)/C(=C(O)/C=C/[C@@H]4C[C@@H]3[C@H]2C[C@H]1C)C5=O	76.8% (inactive)
CC(C)c1c(C(=O)Nc2ccccc2)c(-c2ccccc2)c(-c2ccc(F)cc2)n1CC[C@@H]1CC=CC(=O)O1	-48.3% (active)
CCOC(=O)C(=O)Cc1cccnn1	102% (inactive)
N#C/C(=C\c1cccc2cnccc12)N1N=NC2C=CC=CC21 (centres undefined)	32.9% (inactive)
CN(C)C1CCC(NC2=CC(=O)C=CC2=O)CC1 (centres undefined)	105% (inactive)
O=C(NNc1nc2cc(F)ccc2n2cncc12)c1cnccn1	31.7% (inactive)
O=C(c1ccccc1)C(CN1CCOCC1)c1ccccc1 (centres undefined)	-68.7% (active)
O=S1(=O)N(Cc2ccccc2)[C@@H](Cc2ccccc2)[C@H](O)[C@H](O)[C@H](Cc2ccccc2)N1Cc1ccccc1	-27.7% (active)
O=C1c2ccccc2C(=O)c2c(N=Nc3[nH]c(=S)[nH]c3O)cccc21	-4.9% (active)
CC(=O)OC[C@H]1OC(Sc2sc(C(=O)c3ccc(Cl)cc3)c(N)c2-c2nc3ccccc3s2)[C@H](OC(C)=O)[C@@H](OC(C)=O)[C@@H]1OC(C)=O (some centres undefined)	112% (inactive)
O=C(C(=O)c1cc(Br)ccc1O)c1cc(Br)ccc1O	29.5% (inactive)
FC(F)(F)c1cc(NC2=NCCN=C(Nc3cc(C(F)(F)F)cc(C(F)(F)F)c3)SS2)cc(C(F)(F)F)c1	23.6% (inactive)
N=S(=O)(NC(=O)c1ccc(Cl)cc1Cl)c1ccc(Br)s1 (centres undefined)	92.8% (inactive)
NC(=O)c1cccc(-n2ccc3cc(NC(=O)Nc4ccc(N5CCOCC5)c(C(F)(F)F)c4)ccc32)n1	0.818% (active)
O=C(Nc1cccc(-n2cc(-c3ccncc3)c(-c3ccc(O)c(Cl)c3)n2)c1)c1ccc(Cl)c(Cl)c1	68.9% (inactive)
Cc1cc(NS(=O)(=O)c2ccc(-c3cnc(C4CC4)o3)cc2)ccc1I	3.98% (active)
Cc1cc(C)c(NC(=O)c2sc3nc4c(cc3c2N)CN(Cc2ccccc2)CC4)c(C)c1	14% (inactive)

Structure (SMILES)	growth
CCCCCCCCCCCCC1CCC/C=C\CCC(=O)O1 (centres undefined)	100% (inactive)
S=c1cnc2ccccc2[nH]1	108% (inactive)
CCOC(=O)Nc1ccc(C(=O)/C=C/c2ccccc2)cc1	94% (inactive)
Oc1ccc(C2OCCO2)c2cccnc12	62.4% (inactive)
OC1CCN(CCCOc2c3ccccc3nc3c2oc2ccccc23)CC1	-16.4% (active)
O=C1/C(=C\c2coc3ccccc3c2=O)c2ccccc2N1c1c(Cl)cccc1Cl	44.9% (inactive)
COc1nc(OC)nc(-c2cc(C(=O)c3ccc(Br)cc3)n3cc(C)cc(C)c23)n1	51% (inactive)
Nc1nc2c(c3cnccc13)C(c1cccc(Br)c1)Cc1cnccc1-2 (centres undefined)	-16.1% (active)
COc1cc2c(cc1I)-c1c(cc(OC)c(OC)c1OC)CC[C@@H]2NC(C)=O	-6.02% (active)
CN(C)CCCNC1=C(Cl)C(=O)c2ccccc2C1=O	-8.11% (active) and -54.1% (active)
CCCCOc1ccc(/C=C2/SC(N3CCOCC3)=NC2=O)cc1OCC	97.8% (inactive)
O=c1[nH]c2ccccc2cc1-c1nc2ccncc2[nH]1	75% (inactive)
Nc1n[nH]c2cccc(C#Cc3cccc(C(=O)Nc4cccc(C(F)(F)F)c4)c3)c12	101% (inactive)
Cc1cc2c(-c3nc4ccccn4c3NC34CC5CC(CC(C5)C3)C4)c(O)c(O)cc2c(O)c1-c1c(C)cc2c(-c3nc4ccccn4c3NC34CC5CC(CC(C5)C3)C4)c(O)c(O)cc2c1O	-10.7% (active)
Cc1ccc(OC(=O)c2ccccc2)cc1	107% (inactive)
O=[N+]([O-])c1cccc(-c2nc3sccn3c2-c2ccnc(NCCCNS(=O)(=O)c3ccc(F)cc3)n2)c1	-8.54% (active)
CCCCC[C@H]1CC=C2C(=O)C(Cl)=C[C@@H]2CC=CCCCC(=O)O[C@@H](CCCCC)CC=C2C(=O)C(Cl)=C[C@@H]2CC=CCCCC(=O)O[C@@H](CCCCC)CC=C2C(=O)C(Cl)=C[C@@H]2CC=CCCCC(=O)O1	50.2% [8 µM] (inactive)
COc1ccc(-c2nc3sc(C)cn3c2/C=C/C(=O)c2cc(OC)c(OC)c(OC)c2)cc1	25.5% (inactive)
COCCNC(=O)Cc1cc(-c2ccc(Cl)cc2)n(-c2ccccc2)c1C	73% (inactive)
